A selection: hits, their analogues and other compounds. The true share with any hit is near 9.2%.
ELG1 genotox – qHTS screen for small molecules that induce genotoxicity in human embryonic kidney (HEK293T) cells expressing luciferase-tagged ELG1 | AID 504466, 2011 | actives 1.3% (n = 330,000) | HEK293T ELG1-luciferase reporter, luminescence, 16 h | Potency, µM (top dose mostly 46 µM), actives largely listed as activators; note: nearly all actives have a fitted effect of over 60% in size
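Genotoxic stress is detected as increased luminescence from luciferase-tagged ELG1 in HEK293T cells, measured with ONE-Glo after a 16 hr treatment at 37 °C.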
Rab9 prom act – qHTS Assay for Rab9 Promoter Activators. Huh7 Rab9 promoter-luciferase reporter, luminescence, 24 h. actives 2.8% (n = 320,000). Potency, µM (doses to about 9.22 µM), usual class: activators; note: nearly all actives have a fitted effect of over 60% in size
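Steps: seed 1500 Huh7 Rab9-luc cells per well, rest 2 h at 37 °C; add compound in DMSO; incubate 24 h; add luciferase reagent, 10 min ambient; read luminescence.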
FLuc counter – qHTS profiling assay for firefly luciferase inhibitor/activator using purifed enzyme and Km concentrations of substrates (counterscreen for miR-21 project). actives 6.9% (n = 360,000). AID 588342, 2011. purified FLuc, Km substrates, luminescence inhibition. Potency, µM (doses to about 57.5 µM), actives largely listed as inhibitors; note: nearly all actives have a fitted effect of over 55% in size
Target sequence (P08659 whole entry, looked up): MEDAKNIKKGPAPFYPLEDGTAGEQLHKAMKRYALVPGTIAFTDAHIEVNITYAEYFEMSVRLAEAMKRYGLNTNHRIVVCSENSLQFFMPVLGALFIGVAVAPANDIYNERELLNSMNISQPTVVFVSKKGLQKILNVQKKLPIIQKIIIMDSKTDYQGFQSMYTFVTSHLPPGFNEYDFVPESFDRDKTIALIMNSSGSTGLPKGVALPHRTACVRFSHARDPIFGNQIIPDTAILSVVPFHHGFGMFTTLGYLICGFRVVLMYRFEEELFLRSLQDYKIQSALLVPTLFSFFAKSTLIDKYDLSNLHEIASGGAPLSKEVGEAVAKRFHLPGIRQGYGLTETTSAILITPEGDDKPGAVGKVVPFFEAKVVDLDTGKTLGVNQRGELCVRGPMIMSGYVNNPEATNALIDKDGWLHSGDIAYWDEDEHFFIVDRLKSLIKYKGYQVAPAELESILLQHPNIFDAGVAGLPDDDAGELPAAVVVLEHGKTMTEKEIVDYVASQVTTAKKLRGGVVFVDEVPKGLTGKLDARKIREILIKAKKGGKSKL
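Purified P. pyralis luciferase, 10 nM final, with Km-level 10 uM D-luciferin and 10 uM ATP in 50 mM Tris acetate pH 7.5, 10 mM Mg acetate, 0.01% Tween-20, 0.05% BSA; 6-point qHTS titration about 60 µM downward; luminescence read.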
NPC1 promoter act – qHTS Assay for NPC1 Promoter Activators. Huh7 NPC1 promoter luciferase reporter, 24 h. Potency, µM (top dose mostly 9.22 µM), usual class: activators. actives 2.4% (n = 320,000). AID 485313, 2010; note: nearly all actives have a fitted effect of over 60% in size
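In 1536-well qHTS, Huh7 cells harboring an NPC1 promoter–luciferase construct received compound for 24 h; activation was quantified by luminescence following luciferase reagent addition.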
ELG1 DNA repair – qHTS screen for small molecules that inhibit ELG1-dependent DNA repair in human embryonic kidney (HEK293T) cells expressing luciferase-tagged ELG1; HEK293T ELG1-luciferase reporter, luminescence, 16 h; DNA damage induced by 5-fluorouridine; Potency, µM (doses to about 46.1 µM), most hits filed as inhibitors; actives 2.3% (n = 330,000); AID 504467, 2011; note: nearly all actives have a fitted effect of over 55% in size
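In this reporter screen, reduction of luminescence relative to DMSO vehicle indicated activity. Compounds and 5-fluorouridine were added together to 2,000 cells per well, incubated for 16 hr at 37 °C, then developed with ONE-Glo.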
SMN2 splice enh – qHTS Assay for Enhancers of SMN2 Splice Variant Expression; HEK293 SMN2-luciferase splicing reporter, luminescence, 30-36 h; Potency, µM (titrated, usually from 46.1 µM), hits mostly activators; actives 2.8% (n = 210,000); note: nearly all actives have a fitted effect of over 55% in size
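qHTS luciferase splicing reporter: luminescence rises when SMN2 exon 7 is included in transfected HEK293 cells. Compound exposure lasted 30-36 h at 37C, with 4.5 mM final sodium butyrate as control, followed by a ONE-Glo read.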
A number is an active result; n = inactive; u = inconclusive; x = no result given; [ ] = another dose, or the depositor's remark. Calls come from the whole dose curve; as a rule, active = well fitted curve in the direction sought with a large enough effect; inconclusive = small, poorly fitted or top-dose-only effect, or another doubt; inactive = no such curve, though single readings can be large; an effect the other way counts as inactive or inconclusive.

SMILES	ELG1 genotox	Rab9 prom act	FLuc counter	NPC1 promoter act	ELG1 DNA repair	SMN2 splice enh
O=C(COC(=O)c1ccc(O)cc1)Nc1ccccc1	n	n	u	n	u	x
Cc1ccc(C)c(S(=O)(=O)N2CCCOC2CNC(=O)C(=O)NC2CCCC2)c1 (configuration not stated)	n	n	n	n	n	x
COc1ccc(/C=C2\CCC(C3CCCC3)C2=O)c(OC)c1OC (configuration not stated)	n	n[1.84 µM]	24µM	n	n	x
Cc1cc(C(=O)N=Nc2c(O)n(C(C)C)c3ccccc23)n[nH]1	n	n	n	n	n	x
CCc1ccc(N2C(=O)N(CC(=O)C(C)(C)C)c3ccccc3S2(=O)=O)cc1	x	x	n	x	x	x
Cc1cc(C)n(CC(=O)N2CCCC(N3CCN(c4ccc(F)cc4)CC3)C2)n1 (configuration not stated)	n	n	n	n	n	x
Cc1ccc(C(=O)NC(=S)Nc2ccc(N3CCOCC3)cc2)c(C)c1	n	n	n	n	n	n
CCOC(=O)c1c(NC(=O)CSc2nc3cccnc3n2C)sc(C(C)=O)c1C	n	n	n	n	u	n
C(=N\n1cnnc1)/c1ccc2c(c1)OCCO2	n	n	n	n	n	n
O=C(Nc1ccc(-c2nc3cccnc3s2)cc1)c1ccc(Br)o1	2.91µM	3.98µM	u	2.82µM	u	3.16µM
COc1ccc(C2=NC(c3ccccc3)=Nc3ccc(C)cc3N2)cc1	x	x	u	x	x	n
CN(C)c1cccc(NC(=O)c2cccc3ccccc23)c1	n	n	u	n	n	x
COc1ccc2nc(/C=N/NC(=O)CCCCCNC(=O)OC(C)(C)C)ccc2c1	n	4µM	11µM	3.2µM	u	x
Cc1c(CC(=O)N[C@@H](CCCNC(N)=O)C(=O)O)c(=O)oc2cc3oc4c(c3cc12)CCCC4	n	n	16.9µM	n	n	x
Cc1ccccc1C(=O)Nc1nc2c(C)csc2c(=O)s1	n	n	n	n	n	x
Cc1cc(C)nc(SCc2cn3c(C)cccc3n2)n1	n	n	n	n	n	x
Cc1ccc(NC(=O)C2CC3CCC2C3)c(Br)c1 (configuration not stated)	u	u	17µM	4µM	u	x
COCCn1ccc2c(OCC(=O)Nc3cccc(OC)c3)cccc2c1=O	x	x	n	x	x	x
Cc1cccc(NC(=O)NNC(=O)COc2ccc(Cl)cc2)c1	n	n	n	n	n	n
CC(C)NC(=O)c1cc(-c2ccc(Br)cc2)on1	u	1.6µM	2.7µM	1.4µM	u	20µM
Cc1nc2ccccn2c1-c1ccnn1S(=O)(=O)c1ccc(F)cc1	n	n	n	n	18µM	x
CCNC(=O)CSc1nnc(-c2cccs2)o1	n	n	n	n	n	n
c1cncc(CNc2ncnc3sc4c(c23)CCC4)c1	n	n	n	n	u	x
CC1CC(C)CN(S(=O)(=O)N2CCCC(C(=O)NCCc3ccccc3)C2)C1 (configuration not stated)	n	n	n	n	n	x
Cc1cc(C(=O)COC(=O)c2ccc(O)cc2)c(C)n1CC(F)(F)F	u	3.2µM	x	2.8µM	u	x
SMILES	ELG1 genotox	Rab9 prom act	FLuc counter	NPC1 promoter act	ELG1 DNA repair	SMN2 splice enh
COc1cc(O)c2c(=O)c(-c3ccc(O[C@@H]4O[C@H](CO)[C@@H](O)[C@H](O)[C@H]4O)cc3)coc2c1	u	4µM	17µM	1.6µM	u	x
Cc1ccc(OCC(=O)Nc2cccc(S(=O)(=O)N3CCCCCC3)c2)cc1C	u	n	u	n	n	x
COc1ccc(/C(N)=N/OC(=O)c2ccc(Br)o2)cc1	u	u	6µM	u	u	x
Cc1nc2ccc(C(=O)Nc3cccc([N+](=O)[O-])c3)cc2s1	n	u	u	u	n	u
Cc1ccc2nc(NC(=O)COc3ccc(F)cc3)sc2c1	x	x	n	x	x	x
CCCC(=O)N1CCN(c2nc3ccc(Br)cc3s2)CC1	n	u	21µM	n	u	x
